Most compounds without a hit are left out; they make up all but 1.9% or so of the library.
bovine MsrA act: bovine MsrA enzyme activators, primary screen, biochemical, absorbance, HTS; purified bovine MsrA, absorbance read-out; activation, % at 10.6 µM; actives 0.3% (n = 360,000); AID 602163, 2012; in the data active = activation above about 7.5%
PLCb3 inh: human PLC-beta3 inhibitors, primary screen, biochemical, fluorescence | 1-phosphatidylinositol 4,5-bisphosphate phosphodiesterase beta-3 (Homo sapiens), Q01970 | Purified PLC-beta3, fluorogenic substrate | inhibition, % at 12.2 µM | actives 0.18% (n = 370,000) | AID 720704, 2013; in the data active = inhibition above about 11%
Target sequence (Q01970 whole entry, looked up): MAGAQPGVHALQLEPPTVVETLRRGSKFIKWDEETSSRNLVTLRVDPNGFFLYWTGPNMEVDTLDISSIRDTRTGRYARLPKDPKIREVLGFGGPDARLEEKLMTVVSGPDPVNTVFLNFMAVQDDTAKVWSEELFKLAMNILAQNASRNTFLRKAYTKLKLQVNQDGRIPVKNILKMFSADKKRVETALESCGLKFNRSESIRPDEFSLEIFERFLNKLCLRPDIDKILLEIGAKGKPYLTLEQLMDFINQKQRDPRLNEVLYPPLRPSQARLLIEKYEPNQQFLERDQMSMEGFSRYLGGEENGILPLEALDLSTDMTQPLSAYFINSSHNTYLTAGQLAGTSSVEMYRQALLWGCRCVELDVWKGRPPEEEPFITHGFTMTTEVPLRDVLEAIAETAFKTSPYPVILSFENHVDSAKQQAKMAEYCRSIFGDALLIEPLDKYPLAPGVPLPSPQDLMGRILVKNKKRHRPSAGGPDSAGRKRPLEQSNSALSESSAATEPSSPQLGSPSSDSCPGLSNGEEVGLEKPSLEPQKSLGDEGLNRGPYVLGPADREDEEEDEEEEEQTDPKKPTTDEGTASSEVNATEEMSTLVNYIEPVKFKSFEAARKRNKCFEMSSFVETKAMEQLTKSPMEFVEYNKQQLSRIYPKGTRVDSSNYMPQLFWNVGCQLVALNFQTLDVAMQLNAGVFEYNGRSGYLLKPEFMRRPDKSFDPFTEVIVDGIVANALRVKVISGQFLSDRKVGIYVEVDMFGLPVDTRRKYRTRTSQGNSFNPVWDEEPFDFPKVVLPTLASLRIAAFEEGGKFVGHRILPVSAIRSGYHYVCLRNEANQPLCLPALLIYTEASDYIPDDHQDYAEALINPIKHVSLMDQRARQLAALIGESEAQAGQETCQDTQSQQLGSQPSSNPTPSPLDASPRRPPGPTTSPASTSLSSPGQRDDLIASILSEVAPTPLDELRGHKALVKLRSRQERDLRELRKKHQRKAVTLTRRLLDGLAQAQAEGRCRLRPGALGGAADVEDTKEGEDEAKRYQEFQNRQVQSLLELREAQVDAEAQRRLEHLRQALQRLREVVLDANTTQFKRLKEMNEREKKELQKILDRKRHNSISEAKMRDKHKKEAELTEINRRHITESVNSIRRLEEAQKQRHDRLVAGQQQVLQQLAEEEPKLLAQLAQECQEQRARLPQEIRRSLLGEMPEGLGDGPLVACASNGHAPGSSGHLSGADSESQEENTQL
PLCg1 inh: PLC-gamma1 enzyme inhibitors, primary screen, biochemical, fluorescence, purified enzyme; fluorogenic substrate; 1-phosphatidylinositol 4,5-bisphosphate phosphodiesterase gamma-1 (Homo sapiens), P19174; inhibition, % at 12.2 µM; actives 0.84% (n = 370,000); in the data active = inhibition above about 9.5%
MsrA inh: bovine MsrA enzyme inhibitors, primary screen, biochemical, absorbance, HTS; Methionine sulfoxide reductase A (Bos taurus); purified bovine MsrA, absorbance read-out; inhibition, % at 15.5 µM; actives 0.75% (n = 360,000)
MsrA inh confirm: bovine MsrA inhibitors, retest, confirmation, biochemical, absorbance, HTS; inhibition, % at 15.5 µM; purified bovine MsrA, absorbance read-out; actives 41% (n = 2,300); shares compounds with MsrA inh;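 note: coupled to thioredoxin reductase with NADPH and selenocystamine and DMSO as substrate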
Large screens that a line does not name were inactive (follow-up assays come after a bar, where shown). Cut-off read from the data, not from the text of the source, unless noted: active = inhibition above about 4.5%; inactive = the rest.

COCc1nnc(NC(=O)c2sc3ccccc3c2Cl)s1	MsrA inh 5.0 | MsrA inh confirm inactive
c1ccc(-n2nnnc2-n2nnc3ccccc32)cc1	MsrA inh 23 | MsrA inh confirm 22
CCNc1c(NC(C)=O)c(=O)oc2ccccc12	none
CC(C)c1cc(Cn2c3ccccc3c(=O)n2C(C)C)on1	none
O=c1[nH]nc(N/N=C/c2ccccc2OC(F)F)c(=O)[nH]1	MsrA inh 5.0 | MsrA inh confirm inactive
CCC(=O)c1ccc(/C=C/c2nc3ccccc3n2C)o1	MsrA inh 5.2 | MsrA inh confirm inactive
O=C(C1CCCN1S(=O)(=O)c1ccc(Br)s1)N1CCc2ccccc2C1 (stereo unspecified)	none (no result: bovine MsrA act, MsrA inh)
Cc1cc(N2CCN(Cc3ccccc3)CC2)n2nc(C)nc2n1	none (no result: bovine MsrA act, MsrA inh)
O=Cc1ccc(N2CCCC2)c([N+](=O)[O-])c1	MsrA inh 6.7 | MsrA inh confirm 4.8
CC(=O)c1ccc(N2CCN(S(=O)(=O)c3c(C(=O)N4CCCCC4)c(C)n(C)c3C)CC2)cc1	none
CN1CCN(c2nc(C#N)cc(-c3ccccc3)n2)CC1	MsrA inh 5.0 | MsrA inh confirm inactive
Nc1c(O)ccc2c1C(=O)c1ccccc1C2=O	none (no result: bovine MsrA act)
O=C(CCS(=O)(=O)c1ccccc1)N1CCCc2ccccc21	none
Cc1cc(C)c2c(=O)n(CC(=O)Nc3ccc(Cl)cc3)sc2n1	none
O=C(N/C(=C/c1ccc([N+](=O)[O-])cc1)C(=O)N1CCOCC1)c1ccco1	MsrA inh 4.9 | MsrA inh confirm inactive
O=C1CCCC2=C1C1(CCCC1)N=C(Nc1nc3cc(Br)ccc3o1)N2	none (no result: bovine MsrA act, MsrA inh)
COC(=O)/C=C1\S/C(=N/N=C/c2ccc(Cl)cc2)NC1=O	none
O=C(COC(=O)c1n[nH]c2ccccc12)Nc1cccc(S(=O)(=O)N2CCOCC2)c1	none
N=c1occ(C(=O)c2cc(F)ccc2O)cc1C(=O)NC1CCCCC1	MsrA inh 4.9 | MsrA inh confirm inactive
O=C(/C=C/c1ccco1)Nc1cc(Cl)ccc1C(=O)O	MsrA inh 6.8 | MsrA inh confirm 5.2
CC1CN(C(=O)/C=C/c2ccc3c(c2)OCO3)CC(C)O1 (stereo unspecified)	MsrA inh 6.0 | MsrA inh confirm inactive
COc1cccc(/C=N/NC(=O)c2[nH]c(C)c(C(=O)N/N=C/c3cccc(OC)c3)c2C)c1	none
CC(=O)N1CCN(C2=NC(=O)/C(=C\c3cccs3)S2)CC1	none
CCOC(=O)[C@]12CCCC=C1N(CCCOC)C(=O)[C@@H]2CC(=O)NCc1ccccc1	none (no result: bovine MsrA act, MsrA inh)
COc1ccc2cc(CCNC(=O)c3cccc([N+](=O)[O-])c3)c(=O)[nH]c2c1	none
CCN(CC)c1ccc(/C=N/NC(=O)Cc2ccc(OC)c(OC)c2)cc1	MsrA inh 5.2 | MsrA inh confirm inactive
N#Cc1cc([N+](=O)[O-])ccc1N1CCCC1	MsrA inh 11 | MsrA inh confirm 5.0
COC(=O)/C=C1\S/C(=N/N=C/c2ccco2)NC1=O	MsrA inh 4.7 | MsrA inh confirm inactive
C#Cc1cccc(Nc2nc(NCc3ccccc3OC)nc3ccsc23)c1	MsrA inh 18 | MsrA inh confirm 11
CCOC(=O)/C(C#N)=C1/C=CN(Cc2ccccc2)C=N1	MsrA inh 7.4 | MsrA inh confirm 5.7
COc1ccc2[nH]c(C(=O)N/N=C/c3ccc(O)cc3O)cc2c1	MsrA inh 6.3 | MsrA inh confirm inactive
CCN(CC)S(=O)(=O)c1ccc(N/N=C/c2cccnc2)nc1	MsrA inh 5.8 | MsrA inh confirm 4.7
CCCN(CCC)C1=CC(=[N+]2CCCC2)CC(C)(C)C1	MsrA inh 5.1 | MsrA inh confirm inactive
CCOC(=O)[C@@]12CCC3=C1N(CCC3)C(=O)[C@H](CC(=O)NCCC(C)C)C2	none (no result: bovine MsrA act, MsrA inh)
COC(=O)c1ccc(N=NN2CCOCC2)cc1	MsrA inh 6.6 | MsrA inh confirm inactive
Cc1cc(C)cc(N(CC(=O)NC2CCC(C)CC2)S(=O)(=O)c2ccc([N+](=O)[O-])cc2)c1 (stereo unspecified)	none (no result: bovine MsrA act, MsrA inh)
Cc1ccc(/C=C2/SC(=S)N(CCC(=O)N3CCOCC3)C2=O)cc1	none
CCN(Cc1ccccc1)C(=O)C1CCCN(c2ncccn2)C1 (stereo unspecified)	none (no result: bovine MsrA act, MsrA inh)
Oc1oc(-c2ccccc2)nc1C=NCc1ccncc1	MsrA inh 5.9 | MsrA inh confirm inactive
COC(=O)C1=C(C)N(Cc2ccccc2C(F)(F)F)C(=NCc2ccc(OC)cc2)NC1CCc1ccccc1 (stereo unspecified)	none (no result: bovine MsrA act)
CO/N=C/NC(=O)NOCc1ncc(C(F)(F)F)cc1Cl	none
COc1ccc(-c2cccc3c2C2CC3CCN2C(=O)OCc2ccccc2)cc1 (stereo unspecified)	MsrA inh 6.4 | MsrA inh confirm inactive
COc1ccc(C2/C(=C(/O)c3cnn(-c4ccccc4)c3C)C(=O)C(=O)N2CCN(C)C)cc1OC (stereo unspecified)	MsrA inh 9.3 | MsrA inh confirm inactive
CC(=O)Nc1c(-c2cc(=O)oc3cc(C)ccc23)oc2ccccc12	MsrA inh 4.9 | MsrA inh confirm inactive
Cc1ccc(NC=C(S(=O)(=O)c2ccccc2)S(=O)(=O)c2ccccc2)cc1	none
COc1ccc(-c2cc(C(F)F)nc(-n3nc(C)cc3C)n2)cc1	MsrA inh 15 | MsrA inh confirm 16
CCc1cc(C(=O)O)c(NC(=O)/C=C/c2ccc(OC)c(OC)c2)s1	MsrA inh 5.6 | MsrA inh confirm 4.9
Cc1[nH]c2ccccc2c1C(C#N)(C#N)C1C(=O)c2ccccc2C1=O	MsrA inh 47 | MsrA inh confirm 46
CCOC(=O)c1c(C)[nH]c(C)c1S(=O)(=O)NC(C)Cc1ccco1 (stereo unspecified)	none
O=C(Nc1ccc(-c2nc3ccccc3o2)c(O)c1)c1cc(-n2cnnc2)ccc1Cl	MsrA inh 4.8 | MsrA inh confirm inactive
Cc1nnc(NC(=O)c2sc3ccccc3c2Cl)s1	none
CC(C)[C@@H]1NC(=O)[C@H]2C[C@@]3(C)c4ccccc4N[C@H]3N2C1=O	none (no result: bovine MsrA act, MsrA inh)
CN(C)c1ccc(C=NCC2COc3ccccc3O2)cc1 (stereo unspecified)	MsrA inh 5.5 | MsrA inh confirm 5.2
COc1ccc2c(c1)c(C(=O)N/N=C/c1ccccc1Cl)c(C)n2C	none
COc1cc2cc(C(=O)N/N=C/c3ccc(F)cc3)[nH]c2cc1OC	MsrA inh 4.8 | MsrA inh confirm 6.0
COCc1cc(N2CCNC[C@@H]2C)ccc1N1CCN(Cc2ccccc2)[C@@H](C)C1	none (no result: bovine MsrA act)
O=[N+]([O-])c1cc(/C=N/n2cnnc2)ccc1N1CCCC1	MsrA inh 7.7 | MsrA inh confirm 5.1
Nc1ccc2nc(-c3ccccc3)sc2c1	MsrA inh 4.7 | MsrA inh confirm inactive
O=C(O)c1ccccc1C(=O)Nc1cccc([N+](=O)[O-])c1	none
Cc1ccc(C)c(Nc2c([N+](=O)[O-])cc(C(=O)N3CC(=O)Nc4ccccc43)cc2[N+](=O)[O-])c1	MsrA inh 12 | MsrA inh confirm 9.9
Cc1ccc(S(=O)(=O)N(C)C)cc1NC(=S)N1CCCCC1CO (stereo unspecified)	none
CCN(CCC#N)c1ccc(/C=N/Nc2nc(C)cc(=O)[nH]2)c(C)c1	MsrA inh 6.0 | MsrA inh confirm 4.7
